Test results reported in PubChem BioAssay AID652172 (National Center for Advancing Translational Sciences (NCATS), 2013).
The other results are listed elsewhere or left out. Results filed as inconclusive are left out. Activity calls are given as the source filed them. The call rests on the fitted dose curve; in most records, active means well fitted inhibition curve with a large enough effect; inconclusive means small, poorly fitted or top-dose-only effect; inactive means flat fitted curve, though single readings scatter.

The compounds below were run against Ubiquitin carboxyl-terminal hydrolase 2 (Homo sapiens) (UniProt O75604) (assay: Confirmation Assay for Inhibitors of Ubiquitin-specific Protease USP2a Using CHOP2 as the Reporter: K633). Conditions: USP2 cleavage of DiUb K63-3IQF, fluorescence kinetic.
Sequence of Ubiquitin carboxyl-terminal hydrolase 2 (Homo sapiens) (O75604 whole entry, looked up): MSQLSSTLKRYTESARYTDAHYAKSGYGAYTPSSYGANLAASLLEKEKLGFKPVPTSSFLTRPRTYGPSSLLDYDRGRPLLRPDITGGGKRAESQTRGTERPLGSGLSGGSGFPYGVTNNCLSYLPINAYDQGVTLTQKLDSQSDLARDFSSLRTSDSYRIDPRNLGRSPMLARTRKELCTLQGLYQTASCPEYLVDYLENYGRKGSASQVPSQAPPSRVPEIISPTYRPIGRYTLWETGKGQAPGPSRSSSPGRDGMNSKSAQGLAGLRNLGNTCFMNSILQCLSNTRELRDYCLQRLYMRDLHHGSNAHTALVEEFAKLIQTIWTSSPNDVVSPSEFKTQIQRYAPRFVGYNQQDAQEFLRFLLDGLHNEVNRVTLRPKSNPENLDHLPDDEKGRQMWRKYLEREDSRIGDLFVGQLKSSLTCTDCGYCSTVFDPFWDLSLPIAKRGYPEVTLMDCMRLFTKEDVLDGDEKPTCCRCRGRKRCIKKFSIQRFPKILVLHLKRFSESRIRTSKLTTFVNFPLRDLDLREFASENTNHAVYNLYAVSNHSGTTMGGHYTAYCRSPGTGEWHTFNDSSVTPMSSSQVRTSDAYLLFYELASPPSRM
Text: Homeostasis of cellular proteins is maintained through a combination of synthesis and degradation. The pathway that accounts for the majority of protein degradation is the ubiquitin-proteasomal pathway. Ubiquitin (Ub) is highly conserved in all cells and the generation of a multi-Ub chain typically targets proteins for degradation by the proteasome. However, ubiquitination is highly reversible and dynamic. Deubiquitination, the reverse process, is catalyzed through the action of enzymes referred to as isopeptidases or deubiquitinating enzymes (DUBs). This group of enzymes is collectively responsible for maintaining adequate pools of free ubiquitin and regulating the ubiquitination status of cellular proteins. The class of DUBs referred to as the ubiquitin-specific proteases (USP) family functions endoproteolytically to cleave Ub chains from a wide range of protein substrates. […] Confirmed qHTS active compounds were tested in an orthogonal USP2 assays utilizing a di-ubiquitin substrate labeled with a quencher on one ubiquitin and a fluorescent compound on the other, i.e. the substrate has internally quenched fluorescence or IQF (Lifesensors). In the presence of active USP2, the diubiquitin (DiUb) is cleaved and the fluorescence at 598 nm increases. […] Upon inhibition of USP2, the fluorescence signal from cleaved substrate increases less over time than in the absence of an inhibitor. […]

Q: With Cc1ccc(-c2cc(C(=O)Nc3ncco3)c3ccccc3n2)cc1C as the compound, how does the Potency read?
A: 3.43 µM (active)
